MCF10A rereplic: inducers of DNA re-replication in MCF 10A breast cells. MCF 10A DNA re-replication, Hoechst nuclear intensity, 48 h. Potency, µM (series often up to 46.1 µM), usual class: activators. 350,000 compounds, 2.9% hits. AID 624296; also: nearly all actives have a fitted effect of over 50% in size
PINK1 expr mod: PINK1 expression modulation; Potency, µM (doses to about 76.6 µM), most hits filed as activators; 410,000 compounds, 0.2% hits; PINK1 immunofluorescence, high-content cytometry, 24 h; active = well fitted activation curve with a large enough effect; inconclusive = small, poorly fitted or top-dose-only effect; cell line not stated here; also: nearly all actives have a fitted effect of over 65% in size
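PINK1 protein, normally rapidly degraded, was detected by immunofluorescence after 24 hour compound treatment of a stable cell line. Titration data (5 concentrations) came from laser-scanning cytometry, with CCCP-treated wells as controls.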
KB-3-1 cytotox: KB-3-1 parental cell cytotoxicity. AID 1347075. 400,000 compounds, 1.4% hits. Potency, µM (doses to about 46.1 µM), hits mostly cytotoxic. KB-3-1 viability, CellTiter-Glo ATP luminescence, 72 h; also: nearly all actives have a fitted effect of over 60% in size
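KB-3-1 parental drug-naive adenocarcinoma cells in DMEM/10% FBS, incubated 72 h at 37 C with pin-transferred compounds across a concentration series. Viability by CellTiter-Glo luminescence; concentration-response curves fitted after normalization.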
KB-V1 MDR tox: KB-V1 MDR subline cytotoxicity | AID 1347076 | 400,000 compounds, 3.4% hits | Potency, µM (top dose mostly 46.1 µM), hits mostly cytotoxic | KB-V1 MDR cells viability, CellTiter-Glo, 72 h; also: nearly all actives have a fitted effect of over 60% in size
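In this primary screen, KB-V1 cells overexpressing P-gp are incubated with library compounds (lowest to highest concentration) for 72 h at 37 degrees C before a luminescent ATP viability read.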
12-LOX inh: ALOX12 (human) lipoxygenase inhibition | P18054 | Potency, µM (top dose mostly 108 µM), usual class: inhibitors | 580,000 compounds, 1.1% hits | purified 12hLO, xylenol orange hydroperoxide absorbance
Target sequence (P18054 whole entry, looked up): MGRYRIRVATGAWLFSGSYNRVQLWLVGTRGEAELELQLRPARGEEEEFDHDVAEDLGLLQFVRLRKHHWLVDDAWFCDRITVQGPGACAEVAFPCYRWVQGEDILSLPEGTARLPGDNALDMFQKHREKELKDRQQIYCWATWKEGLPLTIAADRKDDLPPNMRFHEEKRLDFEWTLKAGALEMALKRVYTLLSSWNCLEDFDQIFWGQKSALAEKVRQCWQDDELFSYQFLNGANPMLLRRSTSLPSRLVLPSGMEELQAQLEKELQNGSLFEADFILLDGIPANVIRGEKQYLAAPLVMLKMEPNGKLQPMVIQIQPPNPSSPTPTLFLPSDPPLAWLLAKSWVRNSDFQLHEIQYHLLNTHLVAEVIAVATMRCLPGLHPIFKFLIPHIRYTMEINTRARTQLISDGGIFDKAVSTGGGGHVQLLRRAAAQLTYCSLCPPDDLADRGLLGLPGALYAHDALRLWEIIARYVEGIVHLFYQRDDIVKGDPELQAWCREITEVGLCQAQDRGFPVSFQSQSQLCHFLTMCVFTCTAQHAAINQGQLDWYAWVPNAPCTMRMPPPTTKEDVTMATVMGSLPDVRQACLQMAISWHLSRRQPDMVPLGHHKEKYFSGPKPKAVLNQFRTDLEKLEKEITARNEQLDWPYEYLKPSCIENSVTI
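Purified human 12hLO at 150 nM in 25 mM Hepes, 0.01% Triton X-100, pH 7.0, preincubated 15 min at room temperature with compound. Reaction started with 40 uM arachidonic acid, 30 min at room temperature. Hydroperoxide measured by Fe-xylenol orange, 573/405 nm absorbance ratio.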
SW480 rerep: induces DNA re-replication in SW480 colon adenocarcinoma cells; AID 624297; Potency, µM (titrated, usually from 46.1 µM), most hits filed as activators; SW480 DNA re-replication, Hoechst DNA content imaging, 48 h; 340,000 compounds, 1.8% hits; also: nearly all actives have a fitted effect of over 55% in size
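Readout is total intensity of Hoechst-stained nuclei, excited at 405 nm and collected at 500-530 nm. Compound treatment lasted 48 hr at 37 C in 5% CO2 before staining.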
Hits are given with their value; - = inactive; ? = inconclusive; . = not tested or not shown; ! = repeats disagree. In the library only some 5.8% were active in any assay of this set; here they are far more common. Unless noted, calls follow the shape of the dose curve; as a rule, active = well fitted curve in the direction sought with a large enough effect; inconclusive = small, poorly fitted or top-dose-only effect, or another doubt; inactive = no such curve, though single readings can be large; an effect the other way counts as inactive or inconclusive.

SMILES | MCF10A rereplic | PINK1 expr mod | KB-3-1 cytotox | KB-V1 MDR tox | 12-LOX inh | SW480 rerep
S=c1[nH]nc(COc2ccc(Cl)cc2)n1Cc1ccco1 | - | - | - | - | 39.8µM | -
O=C(C1CN(C(=O)c2nn(-c3ccccc3)c(=O)c3ccccc23)c2ccccc2O1)N1CCCCC1 (centres undefined) | . | . | . | . | - | .
Cc1ccc(Nc2nc(-c3cc4cc([N+](=O)[O-])ccc4oc3=O)cs2)cc1 | . | . | . | . | - | .
CCC(=O)Nc1sc2c(c1C#N)CCC(C(C)(C)CC)C2 (centres undefined) | . | . | . | . | - | .
COc1ccc(C(=O)C2CCCN(Cc3cccn3-c3ccccn3)C2)c(OC)c1 (centres undefined) | - | 39.8µM | - | ? | - | -
CCOC(=O)c1sc(Nc2ccccc2)nc1C(F)(F)F | . | . | . | . | 39.8µM | .
N#Cc1cccc(NC(=O)N[C@H]2[C@H](O)[C@@H](Oc3ccccc3)[C@@H]3OC[C@H]2O3)c1 | . | . | . | . | - | .
Cc1ccc(NS(=O)(=O)c2cc(C(=O)O)cc3c2CCC3)c(F)c1 | . | . | . | . | - | .
CCCCc1[nH]nc2c1C1(C(=O)Nc3ccccc31)C(C#N)=C(N)O2 (centres undefined) | . | . | . | . | - | .
CSc1ccccc1NC(=O)c1cc(-c2cccnc2)nc2ccc(Br)cc12 | 16µM | - | ? | ? | - | -
COc1ccc(OC)c(S(=O)(=O)Nc2ccc(-c3ccc4nncn4n3)cc2)c1 | ? | - | 18µM | - | ? | -
Fc1cccc(F)c1-n1c(CN2CCCCC2)csc1=S | ? | - | 23µM | ? | - | 15µM
CCOC(=O)c1c(NC(=O)CSc2nnnn2C)sc(C)c1-c1ccc(C)cc1 | ? | - | ? | 13µM | - | -
COc1ccc(-c2cc(C(=O)O)c3ccc(C)c(C)c3n2)cc1OC | . | . | . | . | - | .
CC(=O)c1sc2nc(C)cc(C)c2c1N | ? | - | - | - | - | ?
NC(=O)c1nnn(Cc2cc(Cl)c(C(=O)c3ccc(Cl)cc3)c(Cl)c2)c1N | . | - | ? | 8.2µM | ? | .
Cc1ccc(C)c(NC(=O)Cc2csc(-c3ccccc3)n2)c1 | - | - | - | - | - | -
CCC12CCC3c4ccc(O)cc4CCC3C1CC(O)C2O (centres undefined) | 18µM | - | - | - | - | ?
C[C@H](CO)N1C[C@H](C)[C@H](CN(C)Cc2ccncc2)Oc2ccc(NC(=O)Nc3ccc(C(F)(F)F)cc3)cc2CC1=O | ? | - | 6.51µM | - | - | ?
Cc1ccc(OCCC(=O)Nc2c(C)nn(C)c2C)cc1C | . | . | . | . | - | .
Cc1ccc(Sc2ncccc2COC(=O)Nc2ccccc2)cc1 | 18.4µM | - | ? | - | - | -
COc1ccc(Cn2c(SCC#N)nc3ccc(N4CCOCC4)cc3c2=O)cc1 | 21µM | - | - | - | - | -
C=CCOc1ccc(/C=C/C(=O)Nc2ccc(C(N)=O)cc2)cc1 | . | . | . | . | - | .
O=C(Nc1ccc2oc(C3CC3)nc2c1)c1ccc(=O)[nH]c1 | . | . | . | . | - | .
COc1ccc(N(Cc2cccs2)C(=O)Nc2cccc(Cl)c2)cc1 | . | - | - | - | 15.8µM | .
SMILES | MCF10A rereplic | PINK1 expr mod | KB-3-1 cytotox | KB-V1 MDR tox | 12-LOX inh | SW480 rerep
Cc1oc2cc(OCC(=O)NCC(=O)O)ccc2c(=O)c1-c1ccc(Cl)cc1 | . | . | . | . | - | .
COc1ccccc1-c1nc(N(C)C)c2ccccc2n1 | . | - | . | . | 31.6µM | .
O=C(c1ccccc1)c1cc([N+](=O)[O-])ccc1N1CCOCC1 | ? | - | 1.16µM | 1.16µM | - | ?
COc1cc(-c2nnc(SCC(=O)NC(C)c3ccc4c(c3)CCCC4)o2)cc(OC)c1OC (centres undefined) | . | . | . | . | - | .
Cc1cccc(C2(c3cccc(C)c3)CC2C(=O)Nc2ccc([N+](=O)[O-])cc2O)c1 (centres undefined) | ? | ? | 20.6µM | 4.61µM | ? | ?
COCCN(Cc1cccs1)S(=O)(=O)c1cccc(C(=O)O)c1 | . | . | . | . | - | .
CCNc1nc(C23CC4CC(CC(C4)C2)C3)cs1 | 23µM | - | - | - | ? | ?
COc1ccc(F)cc1-c1cc(NC=O)c2ncc(-c3cc(OC)c(OC)c(OC)c3)n2c1 | . | - | ? | 6.51µM | - | .
O=C1C=CC(=O)N1c1ccc2c(c1)C(NC(=O)C(F)(F)F)c1ccccc1-2 (centres undefined) | ? | - | . | . | ? | 8.2µM
O=c1c2sccc2n(Cc2ccc(F)cc2)c(=O)n1-c1ccc(F)cc1 | - | - | - | ? | - | -

Assay outcomes: PubChem BioAssay, National Center for Advancing Translational Sciences (NCATS)
